Data on 28 compounds can be found in PubChem BioAssay AID651812 (National Center for Advancing Translational Sciences (NCATS), 2012).

The structures appear in SMILES notation. Screen size: about 2,100 compounds; about 650 (31%) were called active. Another 16% or so got no clear call; they are omitted. Calls come from the whole dose curve; as a rule, active = well fitted inhibition curve with a large enough effect; inconclusive = small, poorly fitted or top-dose-only effect; inactive = flat fitted curve, though single readings scatter. This is one part of the list. Where a call stands in place of a potency, no number is given.
Potency is the fitted concentration of half-maximal effect.

The nature of the assay: qHTS for inhibitors of Vif-A3G interactions: Cherry picks. Note: nearly all actives have a fitted effect of over 80% in size. To be noted: HeLa A3G-eYFP + Vif (tagged APOBEC3G with the HIV-1 protein that degrades it), 24 h; Potency: eYFP fluorescence increase; series mostly up to 36.9 µM. In short, it runs like this:
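HeLa cells stably expressing A3G-eYFP and Vif, cultured overnight then exposed to compounds at several concentrations for 24 hours at 37 C, 5% CO2; cellular yellow fluorescence (488 nm ex, 500-530 nm em) imaged on Acumen, MG132 positive control.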
A general note: qHTS replaces the single test concentration by a dilution series.
Consider `c1ccc(N=NC2=NN(c3ccccc3)CS2)cc1`, for which the Potency entry was “inactive”. The entry for `COc1ccc(/C=N\NC(=O)c2cc3c(ccc4ccccc43)o2)cc1O` is “inactive”. Take `CCOC(=O)N1CCN(c2c(NCc3ccc(F)cc3)c(=O)c2=O)CC1`: the Potency result was “inactive”. Regarding `Cc1ccc(C)c(C2NC(=O)c3ccccc3N2)c1` (stereo not drawn), the Potency entry is “inactive”. The figure for `Cc1cc2nc3c(=O)n(C4CCCCC4)c(=O)[nH]c3nc2cc1N` is 16.4 µM (active); for `CCOc1ccccc1NC(=O)Cn1nnc(C(=O)NCc2cccs2)c1N` it is “inactive”. The entry for `C(=C/c1nccc2c1[nH]c1ccccc12)/c1ccc2c(c1)OCO2` is “inactive”; for `CC(=O)Nc1cccc(-c2ccnc3c2CC(C(=O)NCc2ccco2)O3)c1` (stereo not drawn) it is “inactive”; for `CCN(CC)c1ccc(/C=C/C(=O)c2ccc(Br)cc2)cc1` it is 25.9 µM (active). The same measure for `COc1ccc(NC(=O)C2Cc3c(-c4cccc(C(C)=O)c4)ccnc3O2)cn1` (stereo not drawn): “inactive”. Turning to `Oc1ccc(C2=NNC(=NCc3ccc4c(c3)OCO4)SC2)c(O)c1`, the Potency result is “inactive”. The same measure for `COc1cccc(N2CC(O)=C(c3nc4ccccc4c(=O)[nH]3)C2=N)c1`: “inactive”. Turning to `CCCOc1ccccc1C1CC(=O)NC2=C1C(=O)CCC2` (stereo not drawn), the Potency entry is “inactive”. Turning to `CSc1ccc(/C=N/NC(=O)c2ccccc2Cl)cc1`, the Potency result was “inactive”. For `CCc1ccc(C(=O)/C=C/c2ccc([N+](=O)[O-])o2)cc1`, the Potency was 14 µM (active). Regarding `Clc1ccccc1C1CC(c2ccccc2)=Nc2ccccc2N1` (stereo not drawn), the Potency entry was “inactive”. Consider `CN1/C(=C\C=C2/SC(=S)NC2=O)C(C)(C)c2ccccc21`, for which the Potency is 2.5 µM (active).

For the compound `COc1ccccc1NC1=NC(c2ccc(Cl)cc2)N=C(N)N1` (stereo not drawn), the Potency result was “inactive”. Take `O=C(CCCCn1c(=O)c2ccccc2n(Cc2ccc(F)cc2)c1=O)NCc1ccco1`: the Potency result was “inactive”. Regarding `Cc1cccc2[nH]cc(/C=C3/C=Nc4ccccc43)c12`, the Potency is 18.4 µM (active). The entry for `CCCn1c(SCC(=O)Nc2ccccc2OC)nnc1-c1ccco1` is “inactive”; for `Cc1ccc(Nc2nc(-c3cccnc3)nc3ccccc23)cc1` it is “inactive”; for `COc1ccc2cc(-c3nc(Cl)c4c5c(sc4n3)CC(C)CC5)c(=O)oc2c1` (stereo not drawn) it is 4.11 µM (active).

As to `CC(C)c1ccc(NC(=O)Nc2cnccn2)cc1`, the Potency result is “inactive”. The same measure for `c1ccc(-c2cnn3c(-c4ccccc4)c(-c4ccccc4)nc3n2)cc1`: 3.66 µM (active); for `COc1ccc(NC(=O)C2Cc3c(-c4ccc(NC(C)=O)cc4)ccnc3O2)cn1` (stereo not drawn): “inactive”. The same measure for `Cc1ccc(CNC(=O)Cc2ccc(-n3cccc3)cc2)cc1`: “inactive”; for `Cc1[nH]c2ccccc2c1/C=C/c1cc[n+](C)cc1`: 4.44 µM (active).
